A selection: hits, their analogues and other compounds. The true share with any hit is near 2.4%.
Cruzain inh Det = qHTS Assay for Promiscuous and Specific Inhibitors of Cruzain (with detergent). Potency, µM, for the others: max response, negative = inhibition, actives largely listed as inhibitors. Cruzipain (Trypanosoma cruzi), P25779. 200,000 compounds, 0.43% hits. purified cruzain, Z-FR-AMC fluorescence, 0.01% Triton;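 further: plate controls were neutral wells for no effect and buffer without enzyme for full effect; nearly all actives have a fitted effect of over 40% in size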
Target sequence (P25779 123-467 limits assumed): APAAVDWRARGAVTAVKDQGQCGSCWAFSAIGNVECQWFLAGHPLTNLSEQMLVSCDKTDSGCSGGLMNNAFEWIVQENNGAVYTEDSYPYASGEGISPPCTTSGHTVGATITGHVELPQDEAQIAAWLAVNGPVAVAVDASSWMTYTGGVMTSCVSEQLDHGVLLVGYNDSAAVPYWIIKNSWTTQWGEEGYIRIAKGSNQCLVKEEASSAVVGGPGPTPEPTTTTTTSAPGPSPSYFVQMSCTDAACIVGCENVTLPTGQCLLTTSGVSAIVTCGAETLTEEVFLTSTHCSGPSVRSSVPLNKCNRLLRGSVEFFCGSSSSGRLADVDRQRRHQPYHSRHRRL
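Detergent-containing run (0.01% Triton X-100) in acetate buffer pH 5.5 with 5 mM DTT: enzyme at 1.5 nM final, 15 min compound preincubation at room temperature, then 2 uM Z-FR-AMC substrate. Activity taken as 60 s fluorescence increase at 360/450 nm.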
Cruzain noTriton = qHTS Assay for Promiscuous and Specific Inhibitors of Cruzain (without detergent); Cruzipain (Trypanosoma cruzi), P25779; purified cruzain, Z-FR-AMC fluorescence, no detergent; Potency, µM, for the others: max response, negative = inhibition, hits mostly inhibitors; 200,000 compounds, 2.3% hits;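 further: plate controls were enzyme without inhibitor for no effect and buffer without enzyme for full effect; nearly all actives have a fitted effect of over 40% in size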
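Detergent-free condition (0.00005% Triton X-100) in acetate buffer pH 5.5 with DTT. 1.5 nM enzyme and compound were pre-mixed 15 min, then 2 uM Z-FR-AMC substrate added; reaction progress from fluorescence change between first and third reads (60 s).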
* marks the source's active call; other numbers are inactive results; u = inconclusive. The call rests on the fitted dose curve; in most records, active means well fitted curve in the direction sought with a large enough effect; inconclusive means small, poorly fitted or top-dose-only effect, or another doubt; inactive means no such curve, though single readings can be large; an effect the other way counts as inactive or inconclusive. Potency means the concentration at half of the fitted maximal effect.

SMILES	Cruzain inh Det	Cruzain noTriton
Cn1ccc2cc(S(=O)(=O)N3CCN(C(=O)Nc4cccc(F)c4)CC3)ccc21	-4.6%	-19.5%
Cc1cc(NC(=O)CSc2nc3c(sc4ccccc43)c(=O)n2CCCN2CCOCC2)n[nH]1	-13.2%	-22.1%
COC(=O)c1c(NC(=O)c2c(-c3ccccc3Cl)noc2C)sc2c1CCC2	-4.6%	12.6µM*
CC(C)c1ccc(C2N3CCCN23)cc1 (configuration not stated)	-2.1%	-5.8%
Cc1ccc(-n2ncc3c(NCCCn4ccnc4)ncnc32)c(C)c1	-1.9%	-11.0%
COc1ccccc1/C=C/C(=O)NC(=S)Nc1ccc(S(=O)(=O)N(C)c2ccccc2)cc1	2.3%	3.98µM*
O=C1OC(/C=C/c2ccccc2)=NC/1=C/C=C/c1ccccc1	5.01µM*	u
O=C(O)C1C2C=CC(C2)C1C(=O)N1CCOCC1 (configuration not stated)	-2.1%	1.4%
Cc1cc(/C=N\NC(=O)CC(=O)NC2CCCCC2)c(C)n1-c1ccc(Cl)c(Cl)c1	-6.1%	-1.5%
CN1CCN(S(=O)(=O)c2ccc(Cc3ccc(S(=O)(=O)N4CCN(C)CC4)cc3)cc2)CC1	0.3%	-3.6%
CCN1C(=O)c2cccc3c(NC(=O)c4ccc(S(=O)(=O)N5CCOCC5)cc4)ccc1c23	-3.4%	u
Cc1ccc(NC(=O)Cn2nc(-c3ccccc3)nc(Cc3ccccc3)c2=O)cc1	1.3%	-12.1%
c1c2c(cc3sc(N4CCOCC4)nc13)OCO2	2.5%	-19.8%
CN1CCc2nc(SCC(=O)OC(C)(C)C)c(C#N)cc2C1	1.1%	9.8%
Cc1nc2ccccc2n1CCc1nc2c3ccccc3nc(SCC(=O)NCc3ccco3)n2n1	-12.8%	-4.3%
COc1ccccc1NC(=S)NC(=O)/C=C/c1ccco1	-21.3%	-29.1%
CC(NC(=O)C1CCN(S(=O)(=O)c2cc([N+](=O)[O-])ccc2Cl)CC1)c1ccccc1 (configuration not stated)	-4.1%	-7.5%
CC(=O)Nc1ccc(NC(=O)c2ccc(COc3ccc4c(C)cc(=O)oc4c3)cc2)cc1	-4.1%	-14.7%
COCCN(C(=O)Nc1ccccc1)c1ccccc1	8.6%	1.2%
CC1CCc2c(sc(NC(=O)C3c4ccccc4Oc4ccccc43)c2C#N)C1 (configuration not stated)	-3.7%	-24.2%
COc1ccccc1NC(=O)c1ccc2[nH]c(C)cc(=O)c2c1	-3.9%	4.1%
CCc1ccc(OCc2nnc(NC(=O)c3cccs3)s2)cc1	1.9%	12.6µM*
COc1cc(/C=N\Nc2ccc([N+](=O)[O-])cc2)ccc1OCC(=O)Nc1ccc(C)c(C)c1	0.4%	3.98µM*
CCOc1cc(NC(=S)Nc2ccccc2)c(OCC)cc1NC(=O)c1ccc(OC)cc1	-2.8%	15.8µM*
Cc1cc(/C=C2/SC(=O)N(CC(=O)N3CCOCC3)C2=O)c(C)n1-c1ccccc1F	-4.2%	u
SMILES	Cruzain inh Det	Cruzain noTriton
N#Cc1c(NCCN)nc(NCc2ccccc2)c2c1CCN(Cc1ccccc1)C2	-1.3%	7.94µM*
O=C(CC1CCCCC1)NCc1cn2ccsc2n1	-3.6%	2.1%
COc1cc(/C=N/Nc2cccc(C)c2)ccc1OC(=O)c1cccs1	-2.8%	15.8µM*
O=C(NCc1ccco1)c1ccc(Cn2c(=O)c3ccccc3n(Cc3cccc(Cl)c3)c2=O)cc1	0.7%	u
CN1CCN(c2nc3c(c(=O)[nH]c(=O)n3C)n2CC(N)=O)CC1	4.5%	-0.2%
Cc1cccc(-c2nnc(SCC(=O)N3c4ccccc4CCc4ccccc43)n2C)c1	-3.6%	-10.8%
N#Cc1c(N)n(-c2cccc(Cl)c2)c2nc3ccccc3nc12	-0.2%	-0.3%
CC(C)(C)C1CCc2c(sc(N)c2C(N)=O)C1 (configuration not stated)	-14.7%	25.1µM*
O=C(Cn1cnc2c(nnn2-c2ccccc2)c1=O)NCCc1ccccc1	-0.5%	-2.8%
COc1ccc2c(c1)c1nnc(SCC(=O)N3CCCCC3C)nc1n2C (configuration not stated)	14.1µM*	-29.8%
O=C(Nc1ccccc1)c1cc2ccccc2o1	-1.9%	-4.3%
COc1ccc(NC(=O)CSc2nnc(N)s2)cc1	-0.2%	-3.0%
Cc1ccc2nc(/C(C#N)=C/c3cccc(Br)c3)[nH]c2c1	-1.8%	20µM*
O=C(Nc1ccc(OC(F)(F)F)cc1)c1cc2ccccn2n1	-2.1%	25.1µM*
Cc1ccc(CS(=O)(=O)CCC(=O)NCCCN2CCCC2)cc1	4.3%	3.2%
CCC(=O)NCCc1nc2ccccc2n1Cc1ccccc1	-0.4%	-16.7%
COc1ccc(OCC(=O)N2CC3(C)CC2CC(C)(C)C3)cc1 (configuration not stated)	1.3%	9.8%
Cc1ccc(NC(=O)Cn2nc(-c3ccccc3)nc(Cc3ccc(Cl)cc3)c2=O)cc1	1.4%	25.1µM*
O=C1NC(=O)/C(=C\c2ccccc2Oc2ccc(F)c(F)c2)S1	-7.3%	25.1µM*
Cc1ccc2cc(C#N)c(SCC(=O)NCc3ccco3)nc2c1	-5.7%	u
NC(=S)N/N=C/c1ccc(-c2cc(Cl)cc(Cl)c2)o1	4.47µM*	10µM*
Cc1cccc(-n2cc(-c3ccccc3)c3c(=O)[nH]cnc32)c1	-4.4%	-0.9%
Cn1c(=O)oc2cc(S(=O)(=O)Nc3ccc4c(c3)OCO4)ccc21	2.3%	31.6µM*
CC(=O)c1sc2nc(=O)c(C)nn2c1C	-10.3%	-11.0%
COc1cc(/C=N/NC(=O)c2cc(-c3cccn3C)n[nH]2)cc(OC)c1OC	-1.7%	5.8%
SMILES	Cruzain inh Det	Cruzain noTriton
Cc1cc(C2=NNC(=NC3CC3)SC2)c(C)n1-c1ccccc1F	-7.2%	u
O=C(NCCCN1CCc2ccccc2C1)C1CCN(c2nnc(-n3cccc3)s2)CC1	25.1µM*	-24.1%
CCOC(=O)c1c(NC(NC(=O)C(C)C)C(Cl)(Cl)Cl)sc2c1CCC2 (configuration not stated)	-8.3%	6.2%
COCCCN(C(=O)c1cccnc1SC)c1c(N)n(Cc2ccccc2)c(=O)[nH]c1=O	2.3%	-0.6%
Cc1ccc(Cl)cc1N1CCN(C(=O)C2CCN(S(=O)(=O)c3c(C)noc3/C=C/c3ccccc3F)CC2)CC1	-2.1%	6.31µM*
O=C(CC1S/C(=N/N=C/c2c[nH]c3ccc(OCc4ccccc4)cc23)NC1=O)Nc1ccccc1 (configuration not stated)	-3.5%	6.31µM*
CCCCCCC(=O)Nc1nc(C)c(-c2csc(Nc3cc(Cl)ccc3C)n2)s1	3.2%	10µM*
CCOc1ccc(NC(=O)c2sc3nc(-c4ccc(OC)cc4)cn3c2C)cc1	-2.5%	-11.3%
COc1cccc(CC(=O)Nc2ccccc2C(=O)N2CCOCC2)c1	0.5%	-4.2%
FC(F)(F)c1ccc(C2[C@H]3CN(Cc4ccc(-c5ccccc5)cc4)[C@H](c4ccccc4)C34CC2(c2cccnc2)C4)cc1 (some centres not stated)	7.0%	-6.4%
CCOC(=O)Cc1csc(NC(=O)COc2ccc(N(C)S(=O)(=O)c3ccc(C)cc3)cc2)n1	-5.4%	-7.0%
O=C(COC(=O)CNC(=O)c1sc2ccccc2c1Cl)Nc1c(Cl)cc(Cl)cc1Cl	25.1µM*	u
COc1cccc(/C=N/NC(=O)c2cc(C34CC5CC(CC(C5)C3)C4)[nH]n2)c1	-7.4%	-5.3%
O=C(Nc1ccc(F)c(F)c1)c1cc(S(=O)(=O)N2CCc3ccccc32)ccc1F	-1.0%	-0.3%
COc1ccc(Cl)cc1C(=O)NNC(=S)NC(=O)c1cc(-c2ccccc2)nc2ccccc12	3.0%	3.16µM*

Source: PubChem
